BJeLR lethal: kills HRASV12-expressing BJeLR cells; inhibition, % (concentration not given with the values); BJeLR (HRASV12) viability, CellTiter-Glo ATP luminescence, 48 h; 300,000 compounds, 0.17% hits; in the data active means inhibition above about 50%
PriA SSB inh: K. pneumoniae PriA-SSBct interaction inhibition; inhibition, % at 33 µM; AlphaScreen SSBct-PriA binding, biotinylated peptide; 430,000 compounds, 0.6% hits; AID 1272365; in the data active means inhibition mostly above about 37%, no sharp cut-off; inactive means mostly below about 20%;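 further: plate controls were negative control peptide for no effect and reference peptide for full effect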
SARS 3CLpro inh: SARS-CoV 3CLpro protease inhibition; P0C6X7; recombinant SARS-CoV 3CLpro, quenched FRET peptide cleavage; inhibition, % at 6 µM; 290,000 compounds, 0.14% hits; in the data active means inhibition above about 12%
The depositor's hits bear a star; i = inactive; nt = not tested or not shown; + = active, no number; ! = not confirmed by another sample. Rows were chosen to be rich in hits. Some 0.78% of all compounds tested hit in one or more screens of this group.

SMILES | BJeLR lethal | PriA SSB inh | SARS 3CLpro inh
CCc1cccc2sc(N(CCCn3ccnc3)C(=O)c3ccco3)nc12 | nt | 110* | nt
C=C1C(=O)OC2CC(C)C3C=CC(=O)C3(C)C(O)C12 (stereo unspecified) | nt | -9 | nt
CON=Cc1ccc(Sc2ccccc2)c([N+](=O)[O-])c1 | nt | 55* | nt
O=C(NN=Cc1cc(O)ccc1Br)c1cccnc1 | nt | 46* | nt
O=C(NCc1ccccn1)C1CCC(=O)N1C1CCCCC1 (stereo unspecified) | 1 | 104* | 2
CC(=NN1CCN(Cc2ccccc2Cl)CC1)c1ccc([N+](=O)[O-])cc1 | nt | 38* | nt
c1ccc(-c2nc(N3CCCCCC3)c3ccccc3n2)nc1 | 49 | 87* | 0
CCN(CC)c1ccc(Nc2nc(N3CCOCC3)c3ccccc3n2)cc1 | 12 | 87 | -1
c1ccc(-c2ccnc(-c3ccccn3)n2)nc1 | nt | 146* | nt
O=C(Nc1ccc(Nc2ccc(-n3cccn3)nn2)cc1)c1cc2ccccc2oc1=O | nt | 56* | nt
CCN(CC)CCC(c1cc(OC)c(OC)c(OC)c1)c1c(OC)cc(OC)c2c(C)cc(=O)oc12 (stereo unspecified) | -3 | -3 | nt
O=C(CCCSc1ccccc1)Nc1nc(-c2ccccn2)cs1 | -8 | 36 | 2
Cc1nnc(NC(=O)CSc2ccc(-c3cccnc3)nn2)s1 | 5 | -18 | 1
O=C(NCc1ccc([C@@H](O)c2ccco2)s1)c1ccccc1Cl | nt | -5 | nt
O=C(Nc1cccnc1)Nc1cc(Cl)cc(Cl)c1 | -4 | -16 | 12
CCOc1ccccc1/C=N/Nc1ccc(S(=O)(=O)Nc2ccccc2OC)cc1[N+](=O)[O-] | nt | i | nt
CCc1ccc(CNC(=O)C2CCC(=O)N2C2CCCCC2)cc1 (stereo unspecified) | 14 | -16 | -2
COc1ccccc1Nc1cc(C)nc(-n2cc([N+](=O)[O-])cn2)n1 | nt | 15 | nt
CN(C)CCN(C(=O)c1ccccc1)c1nc2ccc(F)cc2s1 | nt | -11 | nt
COc1ccccc1N1CCN(/N=C/C=C/c2ccccc2[N+](=O)[O-])CC1 | -10 | + | 0
COc1ccc(-c2cn3c(C)c(C(=O)N(C)c4ccccc4)sc3n2)cc1 | nt | 38* | nt
O=C(CSc1n[nH]c(-c2ccccn2)n1)Nc1ccc(F)cc1 | 6 | 82* | 5
CC(C)(C)c1nc2sc3c(c2c(=O)o1)CCCC3 | -3 | -7 | -7
COc1ccccc1NC(=O)CSc1nnc(-c2ccncc2)n1Cc1ccco1 | nt | 56* | nt
CCOC(=O)c1ccc(Nc2nc(C(=O)OCC)nc3ccccc23)cc1 | -10 | -17 | 0
SMILES | BJeLR lethal | PriA SSB inh | SARS 3CLpro inh
O=S(=O)(NCC(c1cccs1)N1CCc2ccccc21)c1ccccc1 (stereo unspecified) | nt | -4 | nt
C=CCn1c(SCC(=O)N2CCC(C)CC2)nc2sc(-c3ccccc3)cc2c1=O | nt | -2 | nt
Cn1c(/C=N/Nc2nc3ccccc3[nH]2)nc2ccccc21 | -1 | nt | 5
O=[N+]([O-])c1ccc(N2CCCC2)cc1N1CCCCCC1 | nt | 61* | nt
CCN(CC)c1ccc(Nc2nc(Cl)ncc2Br)cc1 | -4 | 41* | -3
CCc1cccc(C)c1N(C(=O)Cn1c(CO)nc2ccccc21)[C@@H](C)COC | nt | -4 | nt
N#Cc1nc(-c2cccs2)oc1NCc1ccc2c(c1)OCO2 | -4 | 48* | 4
COc1ccc(CCC(=O)NCCn2ccnc2C2CC2)cc1 | nt | 7 | nt
Cc1nc2ccccn2c1C(=O)NCC1CCCN1c1nc2ccccc2o1 (stereo unspecified) | nt | -6 | nt
Cc1snc(S(=O)(=O)C(C#N)=NNc2cccc(C(F)(F)F)c2)c1C#N | nt | 22 | nt
O=C(c1cccs1)N(CCN1CCOCC1)c1nc2ccc(F)cc2s1 | nt | -2 | nt
COCCN(CC(=O)Oc1ccccc1P(=O)(OC)OC)Cc1ccccc1 | 10 | -4 | -1
CCOc1ccc(-n2ccnc(SCc3ccccc3Cl)c2=O)cc1 | nt | -11 | nt
COc1ccc(C(=O)Nc2nnc(S(=O)(=O)N3CCCCCC3)s2)cc1OC | -2 | 82* | 1
COc1ccc(OCc2ccc(-c3nc(C#N)c(N4CCC(C(N)=O)CC4)o3)o2)cc1 | nt | 37* | nt
Cn1nnnc1Sc1ccc([N+](=O)[O-])cc1Cl | 0 | 8 | -2
Cc1ccc(OCc2nc(C#N)c(N3CCN(c4ccccc4)CC3)o2)cc1 | nt | 74* | nt
O=C(CSc1nc2ccccc2c(=O)n1-c1ccccc1)c1ccc2c(c1)OCCO2 | nt | -13 | nt
O=C(CSc1ccc(-c2ccccn2)nn1)Nc1ccc(Cl)c(Cl)c1 | nt | 28 | nt
COc1ccc(C(c2sc3nc(C)nn3c2O)N2CCN(c3ccc(F)cc3)CC2)cc1 (stereo unspecified) | nt | 8 | nt
COc1ccc(C(=O)NC(=S)Nc2ccc(S(=O)(=O)Nc3cc(OC)nc(OC)n3)cc2)cc1 | -5 | 0 | 8
O=C(Cn1cnc(-c2ccccc2)cc1=O)N1CCN(Cc2ccccc2)CC1 | nt | -14 | nt
O=S(=O)(NCc1nccc(N2CCCC2)n1)c1ccccc1F | nt | -14 | nt
O=C(c1ccccn1)N1CCN(c2ccc(-c3ccccn3)nn2)CC1 | nt | 157* | nt
COc1ccc(CCC(=O)NCCn2ccnc2-c2ncccn2)cc1 | nt | 96* | nt
SMILES | BJeLR lethal | PriA SSB inh | SARS 3CLpro inh
CN=c1scc(-c2c[nH]c3ccccc23)n1C | nt | -1 | -2
Cc1cc(C)c2nc(N(CCN(C)C)C(=O)c3ccc4ccccc4c3)sc2c1 | -1 | 38*! | -6
O=C(c1ccco1)N1CCN(C(=O)c2cc(=O)[nH]c3ccccc23)CC1 | nt | -8 | nt
CCOC(=O)C1CCCN(c2nc3ccccc3nc2NS(=O)(=O)c2cnn(C)c2)C1 (stereo unspecified) | nt | -5 | nt
CN1CCN(c2ccc(S(C)(=O)=O)cc2[N+](=O)[O-])CC1 | 4 | -11 | 2
Oc1c(C2=NCCNC(C(F)(F)F)=C2)ccc2ccccc12 | 7 | 45* | 2
CCOc1ccc(NC=CC(=O)c2ccccc2)c([N+](=O)[O-])c1 | nt | 43* | nt
O=C(CN1C(=O)CCC1=O)Nc1nc(-c2ccc3ccccc3c2)cs1 | -2 | -2 | 6
CN(C)c1nc(Oc2ccccc2)ncc1NC(=O)Nc1ccccc1 | nt | 18 | nt
COc1ccccc1OCC#CCNC(=O)C1CC=CCC1 (stereo unspecified) | nt | -2 | nt
CCOC(=O)c1c(Nc2ccccc2)sc(C(=O)c2ccc(-c3ccccc3)cc2)c1C | nt | 1 | nt
COc1cc(N=Nc2ccc(C)cc2S(N)(=O)=O)c(C)cc1N | nt | 48* | nt
CC[C@@]1(O)C(=O)OCc2c1cc1n(c2=O)Cc2cc3c(N)cccc3nc2-1 | 78* | 37 | nt
COc1ccc(OC)c2[nH]c(=O)c(CCNC(=S)Nc3cccc(Cl)c3)cc12 | nt | -1 | nt
COc1ccc(/C=N/NC(=O)c2[nH]c3ccc(Br)cc3c2-c2ccccc2)c(C(=O)O)c1OC | -4 | i | 1
CCn1c(C)cc(O)c(C(c2ccc(SC)cc2)N2CCN(CCO)CC2)c1=O (stereo unspecified) | nt | -6 | nt
CC(=O)Nc1ccc(NC(=O)CN(c2cccc([N+](=O)[O-])c2)S(C)(=O)=O)cc1 | 69* | -7 | -2
CCCN1CCCc2cc(CCNC(=O)Cc3ccc(F)cc3)ccc21 | nt | 73* | nt
CSc1ccc(C(=O)N(CCn2nc(C)cc2C)c2nc3ccccc3s2)cc1 | nt | 5 | nt
Cc1cc(=O)n(CC(=O)NCc2ccc3c(c2)OCO3)c(-c2ccncc2)n1 | nt | -28 | nt
O=C(NCc1cc(-c2ccc(F)cc2)on1)C1(c2ccc(Cl)cc2)CCCC1 | nt | -13 | nt
Oc1c(N=Nc2ccc(F)cc2)ccc2ccccc12 | 3 | 39* | -4
Cc1ccccc1-c1ccc(N2CCC(C(=O)NN3CCN(C)CC3)CC2)nn1 | nt | -3 | nt
O=C(c1ccccc1)c1c2c(cc3sc4ccccc4[n+]13)-c1cccc3cccc-2c13 | nt | 28 | -124
CN(C)c1ccc(OC2CCN(C(=O)NCc3cccs3)C2)nn1 (stereo unspecified) | nt | -9 | nt
